Assay results reported in PMC5540273 (PLoS ONE, 2017).

Assays:
Conditions in all cases: concentration: 1 μM, replicates: in singlicate; n = 1
[1] = test system: MAP3K3
[2] = test system: MAP3K4
[3] = test system: MAP4K2
[4] = test system: MAP4K3
[5] = test system: MAP4K5
[6] = test system: MAPKAPK2
[7] = test system: MAPKAPK5
[8] = test system: MARK2
[9] = test system: MARK3
[10] = test system: MARK4
[11] = test system: MAST1
[12] = test system: T1, MEK1
T1 construct: gene MAP2K1

[13] = test system: T2, MEK2
T2 construct: gene MAP2K2

[14] = test system: T3, MEK3
T3 construct: gene MAP2K3

[15] = test system: T4, MEK4
T4 construct: gene MAP2K4

[16] = test system: T5, MEK5
T5 construct: gene MAP2K5

[17] = test system: T6, MEK6
T6 construct: gene MAP2K6

[18] = test system: MELK
[19] = test system: MAP4K4
[20] = test system: MARK1
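Note: KINOMEscan kinase panel screen.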

Structure (SMILES) | %Inh [1] [%] | %Inh [2] [%] | %Inh [3] [%] | %Inh [4] [%] | %Inh [5] [%] | %Inh [6] [%] | %Inh [7] [%] | %Inh [8] [%] | %Inh [9] [%] | %Inh [10] [%] | %Inh [11] [%] | %Inh [12] [%] | %Inh [13] [%] | %Inh [14] [%] | %Inh [15] [%] | %Inh [16] [%] | %Inh [17] [%] | %Inh [18] [%] | %Inh [19] [%] | %Inh [20] [%]
CCc1nc(-c2cccc(C)c2)c(-c2ccnc(NC(=O)c3ccccc3)c2)s1 | 22 | 0 | 0 | 0 | 0 | 0 | 0 | 0 | 0 | 28 | 25 | 5 | 2 | 7 | 4 | 54 | 0 | 22 | – | –
C[C@@H]1CCN(C(=O)CO)C[C@@H]1N(C)c1ncnc2[nH]ccc12 | 7 | 5 | 0 | 0 | 0 | 0 | 0 | 0 | 0 | 0 | 5 | 0 | 0 | 0 | 0 | 12 | 3 | 0 | 0 | 0
Clc1cccc(-c2nc(Nc3ccncc3)c3ccccc3n2)c1 [GW873004] | 20 | 23 | 0 | 0 | 3 | 0 | 0 | 0 | 32 | 23 | 53 | 10 | 21 | 0 | 0 | 14 | 0 | 31 | 17 | 0
Oc1ccc2ncnc(Nc3ccc(OCc4ccccc4)cc3)c2c1 [GI262866] | 0 | 2 | 0 | 11 | 0 | 16 | 0 | 0 | 22 | 0 | 0 | 18 | 2 | 0 | 11 | 99.1 | 0 | 0 | 4 | 0
Cn1cc(-c2ccc3c(c2)CCN3C(=O)Cc2cccc(C(F)(F)F)c2)c2c(N)ncnc21 [GSK2606414] | 0 | 12 | 0 | 0 | 10 | 100 | 0 | 0 | 0 | 7 | 0 | 0 | 0 | 0 | 22 | 6 | 0 | 8 | 10 | 6
Cl.Cl.c1ccc(-c2cc3ccncc3cc2OC2CCNCC2)cc1 [GSK1122999] | 0 | 18 | 0 | 0 | 0 | 25 | 0 | 0 | 0 | 5 | 0 | 0 | 5 | 0 | 23 | 16 | 0 | 17 | 10 | 0
COc1cc2ncnc(Nc3ccc(OCc4ccccc4Br)c(Cl)c3)c2cc1OC.Cl [GI261590] | 0 | 0 | 0 | 11 | 17 | 15 | 0 | 0 | 1 | 11 | 0 | 19 | 13 | 0 | 0 | 98.9 | 0 | 0 | 0 | 29
NC(=O)c1sc(-n2cnc3ccccc32)cc1OCc1ccccc1F [GSK1024306] | 0 | 23 | 0 | 0 | 21 | 0 | 0 | 0 | 0 | 1 | 11 | 0 | 0 | 0 | 20 | 69 | 0 | 23 | 8 | 0
Fc1cccc(COc2ccc(Nc3ncnc4cc[nH]c34)cc2Cl)c1 | 0 | 4 | 0 | 0 | 7 | 4 | 26 | 36 | 9 | 0 | 65 | 12 | 21 | 18 | 20 | 47 | 0 | 6 | 21 | 0
CC(C)N1CCC(n2cnc(-c3ccc(F)cc3)c2-c2ccnc(N)n2)CC1 [SB-223132] | 0 | 26 | 0 | 0 | 0 | 1 | 0 | 0 | 14 | 15 | 0 | 0 | 22 | 0 | 0 | 31 | 3 | 8 | 0 | 0
O=C(CCO)NCCn1ccc2ncnc(Nc3ccc(Oc4cccc(C(F)(F)F)c4)c(Cl)c3)c21 | 0 | 0 | 0 | 3 | 0 | 0 | 0 | 4 | 0 | 0 | 0 | 0 | 34 | 0 | 0 | 99.4 | 0 | 0 | 3 | 0
CN1CCC(n2cnc(-c3ccc(F)cc3)c2-c2ccnc(NC3CCNCC3)n2)CC1 [SB-229482] | 0 | 1 | 12 | 0 | 0 | 8 | 6 | 13 | 0 | 6 | 27 | 0 | 0 | 18 | 0 | 0 | 0 | 0 | 0 | 8
CSc1nn2c(=O)cc(N3CCOCC3)nc2n1Cc1cccc(Cl)c1Cl [GSK2347225] | 0 | 31 | 0 | 42 | 12 | 22 | 0 | 0 | 2 | 3 | 0 | 0 | 5 | 0 | 33 | 48 | 0 | 18 | 22 | 0
CC(C)(C)c1ccc(-n2cnc3c(N)ncnc32)cc1 [SKF-97263] | 0 | 10 | 11 | 5 | 6 | 23 | 8 | 0 | 0 | 0 | 0 | 0 | 10 | 0 | 21 | 44 | 0 | 13 | 6 | 0
Cc1cccc(-c2nc(Nc3ccc4[nH]nnc4c3)c3ccccc3n2)n1 [GW867587] | 0 | 0 | 0 | 0 | 0 | 0 | 0 | 0 | 18 | 3 | 17 | 7 | 16 | 5 | 0 | 19 | 0 | 0 | 0 | 0
Cn1ccc2ncnc(Oc3ccc(NC(=O)Nc4cccnc4)c(Cl)c3)c21 | 0 | 2 | 0 | 0 | 0 | 0 | 0 | 0 | 0 | 4 | 0 | 0 | 0 | 0 | 0 | 5 | 0 | 10 | 0 | 0

Structure (SMILES) | %Inh [1] [%] | %Inh [2] [%] | %Inh [3] [%] | %Inh [4] [%] | %Inh [5] [%] | %Inh [6] [%] | %Inh [7] [%] | %Inh [8] [%] | %Inh [9] [%] | %Inh [10] [%] | %Inh [11] [%] | %Inh [12] [%] | %Inh [13] [%] | %Inh [14] [%] | %Inh [15] [%] | %Inh [16] [%] | %Inh [17] [%] | %Inh [18] [%] | %Inh [19] [%] | %Inh [20] [%]
Fc1cccc(COc2ccc(Nc3ncnc4sc(-c5ccc[nH]5)cc34)cc2Cl)c1 [GW707818] | 0 | 11 | 7 | 4 | 3 | 9 | 0 | 1 | 13 | 14 | 1 | 0 | 0 | 0 | 2 | 27 | 0 | 13 | 5 | 12
O=C(Nc1n[nH]c2nc(-c3ccco3)c(Br)cc12)c1ccc(CN2CCCC2)cc1.O=C(O)[C@H](O)[C@@H](O)C(=O)O [SB-742352] | 0 | 4 | 34 | 0 | 24 | 0 | 0 | 1 | 0 | 2 | 6 | 0 | 0 | 0 | 0 | 83 | 0 | 3 | 4 | 0
OCCOCCn1ccc2ncnc(Nc3ccc(Oc4cccc(Cl)c4)c(Cl)c3)c21 | 0 | 0 | 0 | 0 | 0 | 0 | 0 | 0 | 0 | 31 | 0 | 8 | 40 | 0 | 0 | 89 | 0 | 0 | 0 | 25
COc1cc2c(Nc3cccc(NC(=O)c4ccccc4)c3)ncnc2cc1OCCCN1CCOCC1 [GSK223810] | 0 | 18 | 0 | 9 | 43 | 5 | 0 | 0 | 0 | 22 | 0 | 0 | 3 | 7 | 4 | 80 | 0 | 15 | 0 | 11
O=C(Nc1ccccc1)Nc1ccc(Oc2ccc3nccn3n2)cc1 | 9 | 21 | 0 | 0 | 0 | 0 | 0 | 0 | 9 | 7 | 0 | 17 | 32 | 0 | 0 | 0 | 0 | 10 | 0 | 0
CNc1nccc(-c2c(-c3ccc(F)cc3)ncn2C2CCN(C)CC2)n1 [SB-222903] | 0 | 0 | 0 | 0 | 0 | 0 | 0 | 0 | 18 | 16 | 10 | 8 | 26 | 1 | 0 | 37 | 0 | 0 | 0 | 0
O=C(c1ccc(-c2cc(-c3c[nH]nc3-c3ccccn3)ccn2)cc1)N1CCCC1 [GW792479] | 11 | 25 | 0 | 0 | 0 | 0 | 0 | 4 | 0 | 15 | 12 | 14 | 30 | 20 | 0 | 30 | 0 | 0 | 5 | 0
CCCc1ccc(S(=O)(=O)NC2CCN(c3ccnc(Nc4ccc(OC)cc4)n3)C2)cc1 (stereo not drawn) [GSK1379737] | 0 | 0 | 0 | 0 | 0 | 29 | 0 | 0 | 0 | 0 | 43 | 0 | 0 | 0 | 12 | 0 | 0 | 0 | 0 | 0
FC(F)(F)c1ccc(-c2cc(-c3c[nH]nc3-c3ccccn3)ccn2)cc1 [GW599550] | 0 | 0 | 0 | 0 | 8 | 28 | 0 | 0 | 0 | 2 | 0 | 5 | 0 | 0 | 18 | 8 | 0 | 0 | 60 | 0
CC(C)(C)OC(=O)NC1CCCN(c2cc(-c3ccc4c(N)n[nH]c4c3)nc(N)n2)C1 (stereo not drawn) [GSK2286096] | 0 | 17 | 0 | 3 | 0 | 0 | 0 | 0 | 0 | 0 | 0 | 100 | 0 | 0 | 7 | 30 | 0 | 0 | 0 | 0
O=C(NCCCN1CCCC1=O)c1cnc(NCc2cc(Cl)ccc2Cl)nc1NC1CCNCC1 | 57 | 12 | 0 | 16 | 19 | 0 | 0 | 0 | 0 | 0 | 0 | 0 | 3 | 0 | 0 | 0 | 0 | 0 | 0 | 0
CSc1ccc(NC2=C(c3ccccc3Cl)C(=O)NC2=O)cc1 [SB-342411] | 0 | 30 | 0 | 10 | 6 | 3 | 1 | 0 | 0 | 13 | 0 | 14 | 3 | 0 | 0 | 5 | 76 | 4 | 2 | 3
O=C(Nc1ccccc1F)NC1CCN(c2ccnc(Nc3ccc(F)cc3)n2)C1 (stereo not drawn) [GSK1379722] | 0 | 14 | 0 | 0 | 0 | 18 | 0 | 0 | 0 | 0 | 14 | 0 | 0 | 0 | 25 | 12 | 0 | 0 | 0 | 0
N#Cc1ccc(Oc2ccc(Nc3ncnc4cc[nH]c34)cc2Cl)cc1 | 27 | 9 | 0 | 24 | 27 | 0 | 21 | 0 | 0 | 0 | 38 | 22 | 39 | 37 | 0 | 44 | 19 | 25 | 37 | 3
CCn1c(-c2ccncc2)nc2cnccc21 [SB-735216] | 10 | 23 | 12 | 0 | 0 | 16 | 29 | 100 | 96.1 | 8 | 37 | 5 | 11 | 34 | 7 | 25 | 0 | 0 | 1 | 16
